Among all 220,000 compounds or so, about 2,600 (1.2%) were called active. The full list was thinned out, with actives kept by preference. A number with no mark means an inactive call.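 How the source made its calls: active means activation above the mean of all tested compounds plus 3 SD, set per screening run (cut at about 8.8% in these data); inactive means the rest.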
Molecular target: Wee1-like protein kinase (Homo sapiens) (UniProt P30291)
Experiment: Wee1 degradation inhibitors, primary screen, cell-based, HeLa, Wee1K328M-luciferase, luminescence (AID 1321);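 further: cells exposed to compound for 20 h before luminescence read; 0% = DMSO alone and 100% = MG132 at 30 µM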
Settings: HeLa Luc-Wee1K328M stability, at 5 µM, active compounds read high, 100% = proteasome inhibitor MG132 effect

Row | SMILES | reporter increase
1 | CC(=O)c1cc(C#N)c(SCC(=O)Nc2nccs2)nc1C | 8.83% (active)
2 | O=C(CCc1ccccc1)NNc1ccc(F)cc1 | 1.37%
3 | Cc1ccc(Nc2nnc(SCc3ccccc3)s2)cc1 | 0.21%
4 | O=C(/C=C/Sc1ncn[nH]1)c1ccc(Cl)cc1 | 9.14% (active)
5 | O=[N+]([O-])C(=c1ccc2c(c1)N1C3=C(CCCC3)CC3CCCCC31N=2)[N+](=O)[O-] (stereo unspecified) | -2.36%
6 | N#CCc1ccc(OC(=O)c2cccnc2)cc1 | -2.7%
7 | Nc1nc(NC(=O)/C=C/c2ccc(F)cc2)nn1-c1ccccc1 | -3.61%
8 | Cn1nccc1NS(=O)(=O)c1ccc(F)cc1 | 0.03%
9 | CCOc1cc2c(Cl)ncnc2c(OCC)c1OCC | -3.14%
10 | COc1ccc2oc(=O)c(C(=O)N3CCN(c4ccccc4F)CC3)cc2c1 | -2.32%
11 | COc1ccccc1NC(=O)c1cc(Cl)nc2ccccc12 | 0.15%
12 | CN1CCN(C(=O)CCc2nc(-c3ccc(Cl)cc3)no2)CC1 | 2.75%
13 | Cc1ccc(-c2nc(SCC(=O)Nc3ccccc3OC(F)F)c3c(C)c(C(=O)O)sc3n2)cc1 | -1.68%
14 | O=C(CNCc1ccc(F)cc1)Nc1ccccc1-c1ccccc1 | 11.8% (active)
15 | Cc1ccc(Nc2nc(N)nc(CN3CCN(Cc4ccccc4)CC3)n2)cc1Cl | 4.72%
16 | COc1cc(OC)cc(/C(N)=N/O)c1 | 5.93%
17 | C/C(CC(=O)NC(C)c1ccccc1)=N\NC(N)=S (stereo unspecified) | -1.77%
18 | Cc1ccc2[nH]c(=O)c(CN3CCCCC3)c(-c3ccccc3)c2c1 | 11.8% (active)
19 | COc1ccc(-c2nnco2)cc1OC | -2.71%
20 | O=S(=O)(/N=C(/Nc1ccccn1)c1ccccc1)c1ccc(Cl)cc1 | -2.13%
21 | CCOc1ccccc1C1C(C(=O)OC)=CN(C)C=C1C(=O)OC | -2.5%
22 | O=C(NCc1ccccc1)c1ccc(S(=O)(=O)Nc2cccc(C(F)(F)F)c2)cc1 | -0.38%
23 | O=C(Nc1cccc2ncccc12)C(Cl)(Cl)Cl | 9.1% (active)
24 | CCOC(=O)c1sc(/N=C/C2=C(O)CC(C)(C)CC2=O)c(C(=O)OCC)c1C | 0.6%
25 | Cc1ccc(NC(=O)CCN2CCc3ccccc3C2)cc1 | 0.24%
26 | CCCC(=O)n1nc(-c2ccccc2)nc1N | -0.53%
